The campaign covered roughly 5,500 compounds. About 2,000 (36%) were called active. Another 18% or so got no clear call; they are omitted. Rule as the data show it: active = normalized growth mostly below about 0.91 (no sharp cut-off); inconclusive = no clear call, values can overlap the other calls; inactive = mostly above about 0.92. This is one part of the list.
Test: chemical genetic growth profiling, strain panel (AID 1159580);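 also: tested at 20 µM; growth read once vehicle control cultures reached saturation at 30 °C; 1 = growth at the plate median or of vehicle wells; lower values mean less growth of the strain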
Settings: S. cerevisiae deletion strains, growth OD

Measured: normalized growth

CC1CC(OC(=O)c2ccccc2O)CC(C)(C)C1 (stereo not given)
inactive: locus YAL021C, strain ccr4, active compounds read low 0.977 | locus YAL026C, strain drs2, active compounds read low 0.989 | locus YAL030W, strain snc1, active compounds read low 0.985 | locus YBL061C, strain skt5, active compounds read low 0.97 | locus YBR009C, strain hhf1, active compounds read low 0.914 | locus YBR023C, strain chs3, active compounds read low 0.974 | locus YBR171W, strain sec66, active compounds read low 0.987 | locus YBR231C, strain swc5, active compounds read low 0.961 | locus YBR279W, strain paf1, active compounds read low 0.98 | locus YCL011C, strain gbp2, active compounds read low 0.969 | locus YCL016C, strain dcc1, active compounds read low 0.991 | locus YCL061C, strain MRC1, active compounds read low 0.983 | locus YCL069W, strain vba3, active compounds read low 0.987 | locus YCR088W, strain abp1, active compounds read low 0.99 | locus YDL005C, strain med2, active compounds read low 0.968 | locus YDL040C, strain nat1, active compounds read low 0.983 | locus YDR001C, strain nth1, active compounds read low 0.984 | locus YDR069C, strain doa4, active compounds read low 0.943 | locus YDR137W, strain rgp1, active compounds read low 0.922 | locus YDR159W, strain sac3, active compounds read low 0.977 | locus YDR195W, strain ref2 0.968 | locus YDR297W, strain sur2, active compounds read low 0.973 | locus YDR334W, strain swr1, active compounds read low 0.985 | locus YDR335W, strain msn5, active compounds read low 0.992 | locus YDR392W, strain spt3, active compounds read low 0.89 | locus YEL003W, strain gim4, active compounds read low 0.974 | locus YEL037C, strain rad23, active compounds read low 0.987 | locus YEL061C, strain CIN8 (second series), active compounds read low 0.965 | locus YER015W, strain faa2, active compounds read low 0.975 | locus YER016W, strain bim1, active compounds read low 0.982 | locus YER111C, strain swi4, active compounds read low 0.985 | locus YER155C, strain BEM2 (second series), active compounds read low 0.982 | locus YFR010W, strain ubp6, active compounds read low 0.971 | locus YGL167C, strain pmr1, active compounds read low 0.962 | locus YGL173C, strain kem1, active compounds read low 0.967 | locus YGL227W, strain vid30, active compounds read low 0.978 | locus YGL240W, strain doc1, active compounds read low 0.933 | locus YGL253W, strain hxk2, active compounds read low 1 | locus YHR013C, strain ard1, active compounds read low 0.865 | locus YHR027C, strain rpn1, active compounds read low 0.989 | locus YHR030C, strain SLT2, active compounds read low 0.94 | locus YHR079C, strain IRE1, active compounds read low 0.958 | locus YHR142W, strain chs7, active compounds read low 0.978 | locus YJL092W, strain hpr5, active compounds read low 0.985 | locus YJL095W, strain BCK1 (second series), active compounds read low 0.993 | locus YJL095W, strain BCK1, active compounds read low 1.01 | locus YJL115W, strain asf1, active compounds read low 1 | locus YJL129C, strain trk1, active compounds read low 0.896 | locus YJL154C, strain vps35, active compounds read low 0.987 | locus YJL164C, strain tpk1, active compounds read low 0.97 | locus YJL166W, strain qcr8, active compounds read low 0.943 | locus YJL187C, strain SWE1, active compounds read low 0.974 | locus YJR066W, strain TOR1, active compounds read low 0.943 | locus YKL160W, strain elf1, active compounds read low 0.993 | locus YKR026C, strain gcn3, active compounds read low 0.953 | locus YKR091W, strain srl3, active compounds read low 0.981 | locus YLL001W, strain dnm1, active compounds read low 1.01 | locus YLL026W, active compounds read low 0.98 | locus YLL041C, strain sdh2, active compounds read low 0.989 | locus YLR027C, strain aat2, active compounds read low 0.972 | locus YLR113W, strain HOG1, active compounds read low 1 | locus YLR221C, strain rsa3, active compounds read low 0.925 | locus YLR258W, strain gsy2, active compounds read low 0.97 | locus YLR262C, strain YPT6 (second series), active compounds read low 0.904 | locus YLR320W, strain mms22, active compounds read low 0.952 | locus YLR342W, strain FKS1, active compounds read low 0.949 | locus YLR357W, strain rsc2, active compounds read low 0.975 | locus YLR370C, strain arc18, active compounds read low 0.978 | locus YLR384C, strain iki3, active compounds read low 0.997 | locus YML120C, strain ndi1, active compounds read low 0.987 | locus YMR058W, strain fet3, active compounds read low 0.981 | locus YMR125W, strain sto1, active compounds read low 0.975 | locus YMR129W, active compounds read low 0.998 | locus YMR205C, strain PFK2, active compounds read low 0.906 | locus YMR231W, strain pep5, active compounds read low 1 | locus YNL071W, strain lat1, active compounds read low 0.974 | locus YNL183C, strain NPR1, active compounds read low 0.947 | locus YNL209W, strain ssb2, active compounds read low 0.983 | locus YNL248C, strain rpa49, active compounds read low 0.989 | locus YNL322C, strain KRE1 (second series), active compounds read low 0.99 | locus YNR049C, strain mso1, active compounds read low 0.982 | locus YOR001W, strain rrp6, active compounds read low 0.996 | locus YOR070C, strain gyp1, active compounds read low 0.989 | locus YOR080W, strain dia2, active compounds read low 0.968 | locus YOR083W, strain WHI5, active compounds read low 1 | locus YOR106W, strain vam3, active compounds read low 0.951 | locus YOR231W, strain MKK1, active compounds read low 0.958 | locus YOR265W, strain rbl2, active compounds read low 0.989 | locus YOR270C, strain vph1, active compounds read low 0.977 | locus YOR290C, strain snf2, active compounds read low 0.915 | locus YPL051W, strain arl3, active compounds read low 1.01 | locus YPL078C, strain atp4, active compounds read low 0.995 | locus YPL106C, strain sse1, active compounds read low 0.974 | locus YPL240C, strain hsp82, active compounds read low 0.958 | locus YPL256C, strain CLN2, active compounds read low 0.94

Source: PubChem BioAssay AID1159580 (chemical genetic matrix, 2015)
